Rows were chosen to be rich in hits. Some 19% of all compounds tested hit in one or more screens of this group.
HepG2 viability: qHTS for Inhibitors of TGF-b: Cytotox Counterscreen; 0.76% of 410,000 active; HepG2 CAGA-GFP viability, ATP luminescence, 18 h; Potency, µM (highest dose often 46.1 µM), hits mostly cytotoxic
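HepG2 CAGA-GFP cells (1000/well, DMEM with 1% FBS) received compound, then TGF-beta at 500 pg/mL final, and were incubated 18 hours at 37 degrees C. Viability was read by CellTiter-Glo luminescence. Media-only wells were set as complete cell-killing and DMSO as no toxicity.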
TGFb SMAD3 inh: qHTS for Inhibitors of TGF-b; HepG2 CAGA-GFP TGF-b/SMAD3 reporter, GFP fluorescence, 18 h; TGF-beta stimulated, 500 pg/mL final; Potency, µM (series often up to 46.1 µM), usual class: inhibitors; 1.2% of 410,000 active; also: nearly all actives have a fitted effect of over 65% in size
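Per well, imaged GFP fluorescence of HEPG2 CAGA-GFP cells gives the signal; cells get compound, then TGF-beta (500 pg/mL final), 18 h at 37 degrees C; %Activity versus -TGF-beta and +DMSO controls.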
TDP1 cell noCPT: qHTS for Inhibitors of human tyrosyl-DNA phosphodiesterase 1 (TDP1): qHTS in cells in absence of CPT | DT40 Tdp1-/- hTDP1 cells, no CPT, ATP luminescence, 48 h | Potency, µM (top dose mostly 46.2 µM), usual class: inhibitors | 15% of 420,000 active | AID 686978, 2013; also: nearly all actives have a fitted effect of over 55% in size
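Growth kinetics read by CellTiter-Glo luminescence after ≥48 hr at 37 °C. Cells: DT40 Tdp1-/- stably carrying human TDP1, 400 per well, compound exposure in the absence of CPT (DMSO vehicle).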
S-ASM inh: Inhibitors of Secretory Acid Sphingomyelinase (S-ASM): qHTS. Sphingomyelin phosphodiesterase (Homo sapiens), P17405. placental ASM, HMU-PC fluorogenic substrate, 60 min. Potency, µM (titrated, usually from 57.5 µM), usual class: inhibitors. 0.006% of 340,000 active. AID 504937, 2011
Target sequence (P17405 47-631 limits assumed): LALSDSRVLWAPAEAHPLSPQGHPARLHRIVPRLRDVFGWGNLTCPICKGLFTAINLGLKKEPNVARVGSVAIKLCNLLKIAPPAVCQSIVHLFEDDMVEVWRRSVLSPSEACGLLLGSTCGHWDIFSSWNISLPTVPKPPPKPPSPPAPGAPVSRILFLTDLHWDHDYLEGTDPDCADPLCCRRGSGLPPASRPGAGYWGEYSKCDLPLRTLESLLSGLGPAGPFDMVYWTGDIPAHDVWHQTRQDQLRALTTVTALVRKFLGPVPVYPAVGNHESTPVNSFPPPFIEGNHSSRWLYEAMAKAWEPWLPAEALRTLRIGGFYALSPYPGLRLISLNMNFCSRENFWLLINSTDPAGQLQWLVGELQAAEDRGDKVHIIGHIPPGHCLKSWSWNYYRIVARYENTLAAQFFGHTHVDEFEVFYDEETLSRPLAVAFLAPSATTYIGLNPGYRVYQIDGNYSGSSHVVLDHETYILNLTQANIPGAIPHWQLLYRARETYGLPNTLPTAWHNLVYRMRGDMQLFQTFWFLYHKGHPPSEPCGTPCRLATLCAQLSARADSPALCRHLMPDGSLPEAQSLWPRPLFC
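Steps: dispense placental human ASM, pin compound, wait 10 min at room temperature, add HMU-PC0 substrate at 9 uM final, incubate 60 min at 37 °C, add stop solution raising pH to 10, read fluorescence.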
IL1B secr inh: qHTS for Inhibitors of Inflammasome Signaling: IL-1-beta AlphaLISA Primary Screen; THP-1 LPS/ATP IL-1B secretion, AlphaLISA, 16 h; active compounds read low; activity change, % at 57.5 µM; 4.7% of 360,000 active; in the data active = activity change below about -50%; inconclusive = mostly about -30% to -49%
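Secreted IL-1B measured by AlphaLISA bead assay after 16 h compound exposure of THP-1 cells; compounds (final up to 57.5 uM) added 1 h before LPS (250 ng/mL) and ATP (1.25 mM) stimulation; lower signal means less secretion.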
DT40 TDP1 CPT: qHTS for Inhibitors of human tyrosyl-DNA phosphodiesterase 1 (TDP1): qHTS in cells in presence of CPT; AID 686979, 2013; Potency, µM (series often up to 46.2 µM), usual class: inhibitors; 12% of 420,000 active; chicken DT40 Tdp1-/-;hTDP1 cells + 20 nM CPT, ATP luminescence, 48 h; also: nearly all actives have a fitted effect of over 55% in size
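Cell growth measured by CellTiter-Glo luminescence after a minimum 48 h, 37 C compound exposure with 20 nM CPT in Tdp1-knockout DT40 cells stably expressing hTDP1, seeded 400/well; qHTS titration format.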
Each line names hits and unclear results; the compound was inactive in the other large screens. Unless noted, calls follow the shape of the dose curve; as a rule, active = well fitted curve in the direction sought with a large enough effect; inconclusive = small, poorly fitted or top-dose-only effect, or another doubt; inactive = no such curve, though single readings can be large; an effect the other way counts as inactive or inconclusive.

COc1ccc(-n2c(-c3ccc(C)cc3)cc3c2CC(C)(C)CC3=O)c(OC)c1	TGFb SMAD3 inh inconclusive, TDP1 cell noCPT inconclusive, DT40 TDP1 CPT 15µM (no result: S-ASM inh, IL1B secr inh)
COc1cccc(C(=O)NCCc2csc(-c3cccc(F)c3)n2)c1OC	TGFb SMAD3 inh inconclusive, TDP1 cell noCPT inconclusive, DT40 TDP1 CPT inconclusive (no result: S-ASM inh, IL1B secr inh)
CC(C)(CNC(=O)c1cc2c(s1)CCCC2)N1CCOCC1	none
COC(=O)C1=CN(c2ccc(OC)cc2)C(N)=C(C#N)C1c1ccc(OC)cc1 (stereo unspecified)	TDP1 cell noCPT inconclusive, IL1B secr inh inconclusive, DT40 TDP1 CPT 10.3µM (no result: HepG2 viability, TGFb SMAD3 inh, S-ASM inh)
CC1(Cc2ccc(F)cc2)C(=O)Nc2ccc(S(=O)(=O)NC3CCCCC3)cc21 (stereo unspecified)	TGFb SMAD3 inh inconclusive, TDP1 cell noCPT inconclusive, DT40 TDP1 CPT inconclusive (no result: S-ASM inh)
O=C(CCN1N=C(c2ccccc2)CCC1=O)NC1CCCC1	none
CCCNC(=O)Cn1c(=O)cnc2ccccc21	none
Cc1cccc(-n2ncc3c2CCCC3NC(=O)CCc2ccncc2)c1C (stereo unspecified)	TDP1 cell noCPT 6.5µM, DT40 TDP1 CPT 12µM
C[C@]1(O)CC(=O)C=C[C@H]1Nc1ccccc1	TGFb SMAD3 inh inconclusive, TDP1 cell noCPT 18µM, IL1B secr inh -104, DT40 TDP1 CPT inconclusive
O=S(CC(O)c1ccccc1)c1ccccc1 (stereo unspecified)	TDP1 cell noCPT 16µM, DT40 TDP1 CPT inconclusive (no result: S-ASM inh)
CC1(C)C[C@H](O)[C@]2(CO)CC[C@]3(C)C(=CCC4[C@@]5(C)CC[C@H](O)C(C)(C)C5CC[C@]43C)[C@@H]2C1 (stereo partly specified)	TDP1 cell noCPT inconclusive, DT40 TDP1 CPT inconclusive
Cc1ccc(-c2cc([C@H]3[C@H]4C=CC[C@@H](C)[C@@H]4C(=O)N3Cc3ccccc3)ccc2F)cc1	TDP1 cell noCPT 20.6µM, DT40 TDP1 CPT inconclusive
COc1ccc(CCNC(=O)c2cc(-c3ccccc3O)n[nH]2)cc1OC	none
OC(COc1ccccc1F)CN1CCC(Cc2ccccc2)CC1 (stereo unspecified)	TDP1 cell noCPT inconclusive, DT40 TDP1 CPT inconclusive
CC(NNC(=O)c1ccccc1)c1ccccc1 (stereo unspecified)	none (no result: HepG2 viability, TGFb SMAD3 inh, S-ASM inh, IL1B secr inh)
Cc1cc(C(=O)N/N=C/c2ccc[nH]2)n[nH]1	none
Cc1cc(NC(=O)CSc2nc3c(cc2C#N)CCCC3)no1	TDP1 cell noCPT inconclusive
O=S(=O)(c1ccc(Cl)cc1)c1nc(-c2ccccc2Br)oc1NCc1ccccc1	TDP1 cell noCPT 13µM, DT40 TDP1 CPT inconclusive (no result: S-ASM inh, IL1B secr inh)
COc1ccc(Cn2nnnc2C(C(C)C)N2CCN(c3ccccc3OC)CC2)cc1 (stereo unspecified)	TDP1 cell noCPT 23.1µM, DT40 TDP1 CPT 29.1µM
CN1CCCC(n2nc(Cc3ccc(Cl)cc3)c3ccccc3c2=O)CC1 (stereo unspecified)	TDP1 cell noCPT 21µM, IL1B secr inh inconclusive, DT40 TDP1 CPT 13µM
Cc1ccc(-n2nc3c(N4CCC(C(=O)NC5CCCCC5)CC4)nnc(C)c3c2C)cc1	TGFb SMAD3 inh inconclusive, TDP1 cell noCPT 12µM, DT40 TDP1 CPT inconclusive (no result: S-ASM inh, IL1B secr inh)
CC(C)N(C(=O)N1CCC(c2nc(-c3ccncc3)no2)CC1)C(C)C	TDP1 cell noCPT 18µM, DT40 TDP1 CPT inconclusive
